Measured values published in PubChem BioAssay AID1159580 (chemical genetic matrix, 2015).
The campaign covered roughly 5,500 compounds. About 2,000 (36%) were called active. Not shown: some 18% with an inconclusive outcome. Cut-off read from the data, not from the text of the source: active = normalized growth mostly below about 0.91 (no sharp cut-off); inconclusive = no clear call, values can overlap the other calls; inactive = mostly above about 0.92. This is one part of the list.

Experiment: chemical genetic growth profiling, strain panel (AID 1159580);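 note: tested at 20 µM; growth read once vehicle control cultures reached saturation at 30 °C; 1 = growth at the plate median or of vehicle wells; lower values mean less growth of the strain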
Conditions: growth OD
[1] = S. cerevisiae deletion strains, locus YAL013W, strain DEP1, hits give low values
[2] = S. cerevisiae deletion strains, locus YDR150W, strain NUM1, hits give low values
[3] = S. cerevisiae deletion strains, locus YNL322C, strain KRE1, hits give low values
[4] = S. cerevisiae deletion strains, locus YPL241C, strain CIN2, hits give low values

Measured: normalized growth

CC1C(=O)N(C)C(=O)c2nc[nH]c21 (configuration not stated)
inactive: [1] 0.997 | S. cerevisiae deletion strains, locus YAL040C, strain CLN3, hits give low values 0.993 | S. cerevisiae deletion strains, locus YCL061C, strain MRC1 (second series), hits give low values 1 | [2] 1.01 | S. cerevisiae deletion strains, locus YDR363W, strain ESC2, hits give low values 0.998 | S. cerevisiae deletion strains, locus YER002W, strain NOP16, hits give low values 1 | S. cerevisiae deletion strains, locus YGR229C, strain SMI1, hits give low values 0.992 | S. cerevisiae deletion strains, locus YMR307W, strain GAS1, hits give low values 0.991 | S. cerevisiae deletion strains, locus YNL128W, strain TEP1, hits give low values 1 | S. cerevisiae deletion strains, locus YNL175C, strain NOP13, hits give low values 1 | S. cerevisiae deletion strains, locus YNL197C, strain WHI3, hits give low values 0.989 | S. cerevisiae deletion strains, locus YNL224C, strain SQS1, hits give low values 1 | [3] 0.992 | S. cerevisiae deletion strains, locus YOR083W, strain WHI5 (second series), hits give low values 1.02 | [4] 1

Cc1nn(C)c(C)c1NS(=O)(=O)c1cc(Cl)sc1Cl
inactive: [1] 1 | S. cerevisiae deletion strains, locus YBR229C, strain ROT2, hits give low values 1.03 | S. cerevisiae deletion strains, locus YDL101C, strain DUN1, hits give low values 1.05 | S. cerevisiae deletion strains, locus YDL134C, strain PPH21, hits give low values 1.02 | [2] 0.956 | S. cerevisiae deletion strains, locus YEL061C, strain CIN8, hits give low values 1.03 | S. cerevisiae deletion strains, locus YGR078C, strain PAC10, hits give low values 1.01 | S. cerevisiae deletion strains, locus YHR030C, strain SLT2, hits give low values 1.04 | S. cerevisiae deletion strains, locus YHR087W, strain rtc3, hits give low values 1.03 | S. cerevisiae deletion strains, locus YJL187C, strain SWE1, hits give low values 1.02 | S. cerevisiae deletion strains, locus YJR043C, strain POL32, hits give low values 1.01 | S. cerevisiae deletion strains, locus YJR075W, strain HOC1, hits give low values 1.02 | S. cerevisiae deletion strains, locus YLR039C, strain RIC1, hits give low values 1 | S. cerevisiae deletion strains, locus YLR058C, strain SHM2 (second series), hits give low values 1.03 | S. cerevisiae deletion strains, locus YLR085C, strain ARP6, hits give low values 1.03 | S. cerevisiae deletion strains, locus YLR262C, strain YPT6, hits give low values 0.993 | S. cerevisiae deletion strains, locus YML094W, strain GIM5, hits give low values 1.01 | S. cerevisiae deletion strains, locus YMR219W, strain ESC1, hits give low values 1.01 | S. cerevisiae deletion strains, locus YMR263W, strain SAP30, hits give low values 0.914 | S. cerevisiae deletion strains, locus YNL153C, strain GIM3, hits give low values 1.04 | S. cerevisiae deletion strains, locus YNL298W, strain CLA4 (second series), hits give low values 1.04 | [3] 1.01 | S. cerevisiae deletion strains, locus YNR030W, strain Alg12, hits give low values 1.01 | S. cerevisiae deletion strains, locus YPL055C, strain LGE1, hits give low values 1.01 | [4] 1.01 | S. cerevisiae deletion strains, locus YPR135W, strain CTF4, hits give low values 1.14 | S. cerevisiae strains, strain wild type, hits give low values 1.02
